Test results from PubChem BioAssay AID463173 (ICCB-Longwood Screening Facility, Harvard Medical School, 2010).
The whole screen tested about 52,000 compounds, of which about 4,300 (8.3%) were called active. Only a selection was taken, and actives are over-represented in it overall. Unmarked numbers belong to inactive results. Cut-off read from the data, not from the text of the source: active = survival mostly below about 52% (no sharp cut-off); inactive = mostly above about 56%.

These molecules were tested on DeltatarO mutant (assay: growth inhibition of S. aureus wild type versus tarO mutant, primary screen, teichoic acid synthesis inhibitors, RN4220, OD600 (AID 463173)). Details: OD600, 18 h, stronger effect = lower value, screened at 18.75 µg/mL (by protocol).

| SMILES | survival |
| --- | --- |
| CCOC(=O)c1c(NC(=O)c2cc3nc(-c4ccc(Br)cc4)cc(C(F)(F)F)n3n2)sc(C(C)=O)c1C | 83% |
| CN(Cc1ccccc1)S(=O)(=O)c1cc(Br)cc2c1N(C(=O)C1CC1)CC2 | 34% (active) |
| Cc1ccc(NCc2nnc(SCc3cc(C)ccc3C)o2)c(C)c1 | 91% |
| COc1ccc2c(c1)Cc1sc(NC(=O)c3cccc(C)c3)nc1-2 | 18% (active) |
| Cc1ccc2c(c1)C(c1ccc(F)cc1)N(C(=O)C(C)C)CC(=O)N2 (stereo not given) | 82% |
| c1ccc(-n2nc3ccc4nonc4c3n2)cc1 | 86% |
| Cc1ccc(-c2c(C(=O)NCc3ccc(F)cc3)oc(=O)c3ccccc23)cc1 | 57% |
| CSc1cccc(NS(=O)(=O)c2ccc3[nH]cc(C(=O)N4CCCCCC4)c(=O)c3c2)c1 | 82% |
| Cc1ccc(CNS(=O)(=O)c2ccc(C(=O)N(C)C)s2)cc1 | -4% (active) |
| Cc1ccc(N(CC(=O)Nc2ccc(C)c(F)c2)S(=O)(=O)c2c(C)n[nH]c2C)cc1 | 66% |
| CCOc1ccc(CCNS(=O)(=O)c2c(C)nc3scc(C)n3c2=O)cc1OCC | 83% |
| CCOC(=O)c1ccc(CN(Cc2ccccc2C)S(=O)(=O)c2ccc(F)c(C(=O)Nc3cccc(OC)c3)c2)cc1 | 75% |
| CCc1ccc(NC(=O)Cn2c(=O)ccc3cc(S(=O)(=O)N4CCCC4)ccc32)cc1 | 144% |
| Cc1cccc(CC(=O)N2CC(=O)Nc3ccc(Br)cc3C2c2ccc(F)cc2)c1 (stereo not given) | 43% (active) |
| NC(=O)CSc1nnc(Cn2cnc3ccccc32)o1 | 79% |
| CCOC(=O)C1CCCN(c2c(C(=O)c3ccc(OCC)cc3)cnc3ccccc23)C1 (stereo not given) | -3% (active) |
| CCOC(=O)c1ccccc1NC(=O)N1CCOc2ccc(Cl)cc21 | 99% |
| Cc1ccc2cccc(NC(=O)c3cccc4c(Cl)cccc34)c2n1 | 63% |
| COc1ccc(OC)c(NC(=O)CCn2cnnn2)c1 | 80% |
| COc1ccc(NC(=O)CSc2ncc(-c3ccc(Cl)cc3)[nH]2)cc1OC | 78% |
| COc1cc(NC(=O)CC2C(=O)N(c3cccc(C)c3)C(=O)N2Cc2ccco2)cc(OC)c1 (stereo not given) | 101% |
| Nc1nnc(CCc2ccccc2)s1 | 80% |
| O=C(/C=C/c1ccccc1)Nc1cc(-c2nc3ccccc3o2)ccc1Cl | 59% |
| CN(C)c1ccc(CNC(=O)c2ccc(Cn3c(=O)c4cccn4c4cccnc43)cc2)cc1 | 60% |

| SMILES | survival |
| --- | --- |
| Cc1cc(-c2ccccc2)nc2cc(C(=O)Nc3ccc(Cl)c(Cl)c3)nn12 | 52% |
| CCCCC12CN3CC(C)(CN(C1)C3c1cc(Br)ccc1O)C2=O (stereo not given) | 72% |
| COc1ccc(-c2nc(C(=O)Nc3ccc(C(C)=O)cc3)nn2-c2cccc(Cl)c2)cc1 | 46% (active) |
| CC(=O)N1CCCC1c1nc2ccccc2n1Cc1ccccc1C (stereo not given) | 69% |
| Cc1nn2c(=O)cc(COC(=O)c3cccs3)nc2s1 | 89% |
| COc1ccc(NC(=O)c2sc3nc4n(c(=O)c3c2C)CCC4)cc1Cl | 108% |
| Cc1ccc(C)c(NC(=O)CSc2nncn3c2cc2sccc23)c1 | 69% |
| COc1ccc(OC)c(Nc2ncc3c(n2)CCN(Cc2cc(OC)c(OC)c(OC)c2)C3)c1 | 81% |
| COc1cc(OC)c(NC(=O)CCc2nc(C3=CCN(Cc4cccc(Cl)c4)CC3)no2)cc1Cl | 75% |
| CC(C)Sc1ncc(Cl)c(C(=O)Nc2ccc(S(=O)(=O)Nc3ncccn3)cc2)n1 | 50% |
| CCC1CCCCN1C(=O)CSc1nc2c([nH]c3ccccc32)c(=O)n1-c1ccc(OC)cc1 (stereo not given) | 25% (active) |
| COCCN1Cc2cccc(C(=O)Nc3ccc(Cl)cc3Cl)c2C1=O | 59% |
| COc1ccc(NC(=O)C2CCN(S(=O)(=O)c3c(C)noc3/C=C/c3ccc(C)cc3)CC2)cc1Cl | 82% |
| COc1cc(OC)c(NS(=O)(=O)c2cc3c(cc2C)NC(=O)CO3)cc1Cl | 88% |
| COc1ccc(-c2onc(C)c2C)cc1S(=O)(=O)NCC1CCN(Cc2cc(C)ccc2C)CC1 | 100% |
| Cc1cccc(S(=O)Cc2ccc(C(=O)NC3CCCCCC3)o2)c1 (stereo not given) | 81% |
| CCCCOC(=O)c1ccc(NC(=O)/C(C#N)=C/c2ccc(C)o2)cc1 | 49% (active) |
| COC(=O)c1ccccc1NC(=O)Cn1c(=O)cc(-c2ccccc2)c2c(C)nn(C)c21 | 89% |
| Cc1ccc(CNC(=O)CN(c2ccc(Cl)cc2Cl)S(=O)(=O)c2ccccc2)cc1 | 47% |
| Cc1nc(-c2ccc(S(=O)(=O)N(C)Cc3ccccc3)cc2)co1 | 95% |
| Cc1ccc(S(=O)(=O)c2nc(-c3cccs3)oc2SC(C)C)cc1 | 66% |
| Cc1ccc2onc(CC(=O)N3CCN(c4cc(Cl)ccc4C)CC3)c2c1 | 96% |
| Cc1ccc(-c2noc(-c3ccc(NCC4CCCO4)c([N+](=O)[O-])c3)n2)cc1 (stereo not given) | 74% |
| CCOc1ccc(CCNS(=O)(=O)c2cc(Br)cc3c2N(C(C)=O)CC3)cc1OCC | 103% |

| SMILES | survival |
| --- | --- |
| COc1ccc(CCN=C(N)Nc2nc(C)cc(C)n2)cc1 | 39% (active) |
| CC1CCN(S(=O)(=O)c2nnc(NC(=O)c3cccc(Br)c3)s2)CC1 | 31% (active) |
| Cc1ccc(OCc2nc(-c3ccc(C(=O)N4CCN(c5cc(Cl)ccc5C)CC4)cc3)oc2C)cc1 | 76% |
| COC(=O)c1ccc(NC(=O)CC2C(=O)N(c3cccc(OC)c3)C(=O)N2Cc2ccco2)cc1 (stereo not given) | 70% |
| N#Cc1ccccc1NC(=O)C(=O)NCC(c1ccc2c(c1)OCO2)N1CCOCC1 (stereo not given) | 71% |
| COc1ccc(CNC(=O)c2oc3c(c2C)-c2nn(Cc4ccccc4Cl)cc2CC3)cc1 | 89% |
| O=C(Nc1cccs1)Nc1ccc(F)cc1F | 83% |
| COC(=O)c1sccc1S(=O)(=O)N(CC(=O)Nc1ccc(C)c(F)c1)c1ccc(C)c(C)c1 | 17% (active) |
| O=S(=O)(NCC(c1cccs1)S(=O)(=O)c1ccccc1)c1ccc(F)c(C(F)(F)F)c1 (stereo not given) | 92% |
| CCOC(=O)c1ccc(NC(=O)CC2C(=O)N(c3ccc(F)cc3)C(=O)N2Cc2ccc3c(c2)OCO3)cc1 (stereo not given) | 116% |
| CCOc1cc(CNCCSc2nnnn2C)ccc1OCc1ccc(Cl)cc1Cl | -6% (active) |
| CCOc1ccc(NC(=O)Cn2cc(C(=O)c3ccc(C)c(C)c3)c(=O)c3cc4c(cc32)OCCO4)cc1 | 62% |
| Cc1ccc(O)c(NC(=O)c2cc(-c3ccccc3O)no2)c1 | 80% |
| COc1ccc(C(C(=O)NCc2ccccc2)N(C(=O)Cn2nnc3ccccc32)c2cccc(OC)c2)cc1 (stereo not given) | 50% |
| Cc1ccc(CCNC(c2ccc(F)cc2)c2nnc(-c3ccccc3Cl)o2)cc1 (stereo not given) | -8% (active) |
| CCOC(=O)c1c(NC(=O)C2c3ccccc3Oc3ccccc32)sc(C)c1C | 12% (active) |
| CCN(C(=O)Cn1nnc2sc(-c3ccccc3)cc2c1=O)c1cccc(C)c1 | 50% (active) |
| COc1ccc(-n2cc(C(=O)NCCc3ccc(C)cc3)c3ccccc3c2=O)cc1 | 53% |
| CN1C(=O)Cc2cc(S(=O)(=O)CCC(=O)N3CCN(c4ccc(Cl)cc4)CC3)ccc21 | 86% |
| Cc1ccccc1-n1nc(CO)c(C(=O)NCc2cccs2)n1 | 79% |
| N#Cc1ccc(C(=O)NCc2ccc3c(c2)CCN3C(=O)c2ccc(F)cc2)cc1 | 83% |
| Cc1ccc(-c2nc3cc(C(C)C)ccc3o2)cc1NC(=O)c1cc([N+](=O)[O-])ccc1N1CCOCC1 | 62% |
| N#CSc1ccc(NCCO)cc1C(F)(F)F | 95% |
| COc1cccc(NC(=O)Cn2c(=O)n(-c3ccc(C)cc3)c(=O)c3ccc(C(=O)NCc4ccco4)cc32)c1 | 80% |

| SMILES | survival |
| --- | --- |
| CCC1(CC)Cc2ccccc2-c2nc(NCCCO)[nH]c(=O)c21 | 82% |
| Cc1cccc(N2CCN(C(=O)c3cc(S(=O)(=O)N4CCC(C)CC4)cn3C)CC2)c1C | 58% |
| CN(C)c1ccc(CNC(=O)c2ccc(NC(=O)c3nsc4ccccc34)cc2)cc1 | 84% |
| CCCOc1ccc(C(=O)Nc2ccc(-c3cc4ccccc4oc3=O)c(C)c2)cc1 | 71% |
| CCc1ccccc1NC(=O)C1CCN(c2nn3c(=O)cc(C)nc3s2)CC1 | 81% |
| Cc1ccc(S(=O)(=O)C(CNS(=O)(=O)c2cc(F)ccc2F)c2cccs2)cc1 (stereo not given) | 64% |
| COc1ccc(-c2cn3c(c2C)-c2ccc(C)n2CC3)cc1 | 91% |
| Cc1cc(C)n(-c2nc(C)c(C)c(=O)n2CC(=O)Nc2ccc([N+](=O)[O-])cc2)n1 | 77% |
| COc1cccc(C2=C(C(C)=O)Sc3nnc(C4CCCCC4)n3N2C(C)=O)c1 | 81% |
| COc1ccc(NC(=O)c2nc(SCc3ccccc3F)ncc2Cl)cc1 | 73% |
| CN(C)c1ccc(C(CNS(=O)(=O)c2ccc(Br)cc2)N2CCOCC2)cc1 (stereo not given) | 74% |
| Cc1ccc(-n2ncc(C(=O)NCCN3CCC(Cc4ccccc4)CC3)c2C2CCN(C(=O)OC(C)(C)C)CC2)cc1 | 98% |
| COc1ccc(C(=O)NCC(c2cccnc2)N2CCN(c3ccccc3OC)CC2)cc1 (stereo not given) | 77% |
| CSc1ncc(C(=O)NCc2ccccc2)c(-c2ccccc2)n1 | 37% (active) |
| CCOc1ccc(NC(=O)CSc2nc3c(oc4ccccc43)c(=O)n2-c2ccccc2C)cc1 | 79% |
| CCOC(=O)c1scc(-c2ccc(C)cc2)c1S(=O)(=O)Nc1cc(OC)ccc1OC | 92% |
| COC(=O)c1ccc(C2c3c(oc4ccccc4c3=O)C(=O)N2c2nc(C)c(C(=O)OC)s2)cc1 (stereo not given) | 71% |
| CC(C)COc1ccc(C(=O)N2CCC(c3nc4ccccc4s3)CC2)cc1 | 17% (active) |
| Cc1ccc(S(=O)(=O)N2CCN(Cc3ccccc3Cl)CC2)cc1 | 13% (active) |
| Cn1c(=O)n(C)c2cc(N3CCCCC3)c(NC(=O)c3ccc(Cl)cc3)cc21 | 74% |
| CCc1ccccc1NC(=O)CSc1nnc(-c2cc(OC)c(OC)c(OC)c2)o1 | 111% |
| O=C(Cn1nc(-c2ccccc2)nc(Cc2ccccc2)c1=O)Nc1ccccc1 | 90% |
| Clc1ccc(CSc2nncn3c2cc2occc23)cc1 | 47% |
